Sampled rows, rich in hits. Any-hit rate of the full collection: about 0.7%.
Vif-APOBEC3G blk – qHTS for Inhibitors of Vif-A3G Interactions: qHTS; DNA dC->dU-editing enzyme APOBEC-3G (Homo sapiens), Q9HC16; HeLa A3G-eYFP + Vif (tagged APOBEC3G with the HIV-1 protein that degrades it), YFP fluorescence, overnight; Potency, µM (top dose mostly 46.1 µM), usual class: inhibitors; hit rate 0.076% among 410,000; AID 602310, 2012; note: nearly all actives have a fitted effect of over 60% in size
Target sequence (Q9HC16 whole entry, looked up): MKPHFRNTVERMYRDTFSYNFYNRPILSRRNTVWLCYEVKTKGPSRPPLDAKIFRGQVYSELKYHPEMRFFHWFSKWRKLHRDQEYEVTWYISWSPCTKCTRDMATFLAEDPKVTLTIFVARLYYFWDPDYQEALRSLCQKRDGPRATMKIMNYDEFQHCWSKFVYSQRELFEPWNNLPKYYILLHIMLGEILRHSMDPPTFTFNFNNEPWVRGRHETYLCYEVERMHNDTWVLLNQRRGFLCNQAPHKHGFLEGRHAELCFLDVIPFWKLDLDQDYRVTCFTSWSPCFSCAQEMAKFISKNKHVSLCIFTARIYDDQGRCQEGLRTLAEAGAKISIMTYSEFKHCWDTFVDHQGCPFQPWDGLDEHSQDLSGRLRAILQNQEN
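Read-out is eYFP fluorescence (Ex 488/Em 500-530) from Vif-expressing HeLa A3G-eYFP cells; more signal means A3G escaped Vif-mediated degradation. Cells plated overnight, compound pinned in, incubated overnight at 37 deg C.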
GLS inhibitor – qHTS for Inhibitors of Glutaminase (GLS) | Glutaminase kidney isoform, mitochondrial (Homo sapiens), O94925 | GLS enzymatic activity, qHTS titration | Potency, µM (highest dose often 45.5 µM), most hits filed as inhibitors | hit rate 0.21% among 410,000
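Human kidney-isoform GLS in 45 mM KH2PO4 pH 8.2, 0.02% Tween-20, with compound, started with 1mM L-Glutamine (added stock). Glutamate oxidase/HRP/Amplex red coupled fluorescence read at start and after 30 min at RT.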
PINK1 modulator – A Quantitative High throughput Screen to Identify Chemical Modulators of PINK1 Expression; PINK1 immunofluorescence, high-content cytometry, 24 h; Potency, µM (series often up to 76.6 µM), hits mostly activators; hit rate 0.2% among 410,000; active = well fitted activation curve with a large enough effect; inconclusive = small, poorly fitted or top-dose-only effect; cell line not stated here; note: nearly all actives have a fitted effect of over 65% in size
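Compound titrations (5 concentrations, 24 h) on a stable cell line; DMSO and CCCP controls. Endpoint: fixed-cell PINK1 immunofluorescence with mitochondrial, cell and nuclear markers, scanned by microplate cytometer.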
Vif-APOBEC3F blk – qHTS for Inhibitors of Vif-A3F Interactions: qHTS. Potency, µM (titrated, usually from 46.1 µM). HeLa A3F-eYFP + Vif (tagged APOBEC3F with the HIV-1 protein that degrades it), YFP fluorescence increase. hit rate 0.2% among 390,000; note: nearly all actives have a fitted effect of over 65% in size
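Fluorescence increase (Ex 488/Em 500-530) after overnight compound treatment at 37 deg C flags inhibition of Vif-driven A3F-eYFP loss in stable HeLa A3F-eYFP/Vif cells seeded overnight beforehand.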
Epigenetic derep – Quantitative High-Throughput Screen for Regulators of Epigenetic Control | murine LDR cells, GFP reporter derepression, 30 h | Potency, µM (series often up to 53.9 µM), actives largely listed as activators | hit rate 0.2% among 280,000; note: nearly all actives have a fitted effect of over 60% in size
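Murine LDR cells bearing a silenced CMV-driven GFP reporter were exposed to compound for 30 h at 37 C. After PBS washes, GFP-positive cells (20-120 um objects) counted by laser-scanning microplate cytometry.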
A number is an active result; – = inactive; ? = inconclusive; · = not tested or not shown. Unless noted, calls come from the whole dose curve; as a rule, active = well fitted curve in the direction sought with a large enough effect; inconclusive = small, poorly fitted or top-dose-only effect, or another doubt; inactive = no such curve, though single readings can be large; an effect the other way counts as inactive or inconclusive.

SMILES	Vif-APOBEC3G blk	GLS inhibitor	PINK1 modulator	Vif-APOBEC3F blk	Epigenetic derep
Cc1c(C)c2ccc(OCC(=O)NC(Cc3c[nH]c4ccc(O)cc34)C(=O)O)c(C)c2oc1=O (stereo not drawn)	–	11.2µM	–	–	·
CCN1/C(=C\C=C2\C(=O)N(C)C(=S)N2C)Sc2ccccc21	–	?	–	–	–
CN1CCN(c2cc(N3CCN(C(=O)c4ccco4)CC3)c3c4c(onc24)-c2ccccc2C3=O)CC1	–	–	–	–	·
COc1cc(=O)n2c(c1C(=O)NCc1ccco1)CCN(Cc1c(F)cccc1F)CC2	·	·	–	·	·
O=C(Cc1nc2ccccc2[nH]1)c1cccc([N+](=O)[O-])c1	–	–	14.1µM	–	–
Cc1ccc2nc(-c3ccccc3)cn2c1	–	–	–	–	–
COc1cccc(CNc2nc3ccc(C)cc3n3cnnc23)c1	–	–	40µM	–	?
CCc1nc2cc(C(=O)N3CCC[C@H]3CO)cc(NC(=O)c3ccccc3OC)c2n1C	·	·	–	·	·
Cc1nc(SCc2nc3ccc(C(F)(F)F)cc3[nH]2)c2oc3ccccc3c2n1	?	–	15.8µM	–	·
O=c1oc(/C=C/c2ccc([N+](=O)[O-])s2)nc2ccccc12	–	–	40µM	28µM	·
Fc1ccc(CNc2nc3ccc(Cl)cc3n3nnnc23)cc1	–	–	–	7.9µM	?
Cc1ccccc1NC(=O)CC1SC(=O)N(c2ccccc2)C1=O (stereo not drawn)	–	–	–	–	–
COCC(=O)Nc1cc(C(=O)NC2Cc3ccccc3C2)cc2nc(-c3cccnc3)n(C)c12	·	·	–	·	·
COc1ccccc1CNc1nc2ccc(C)cc2n2nnnc12	–	–	–	13µM	?
CC(C)C(NC(=O)c1ccccn1)c1nnc2n1CCN(Cc1ccc3ccccc3c1)CC2 (stereo not drawn)	·	·	–	·	·
Cc1cccc(CNC(=O)c2cnn(-c3ncc(C)c(-c4cccs4)n3)c2C2CC2)n1	·	·	–	·	·
CCOC(=O)N1CCN(c2cc(NCCC(=O)O)c3c4c(onc24)-c2ccccc2C3=O)CC1	?	17.8µM	–	7.08µM	–
COc1ccc(NC(=O)c2sc3nc4c(cc3c2N)CN(Cc2ccccc2)CC4)cc1OC	·	–	–	·	18µM
COc1cccc(CNc2ccc3[nH]c(=O)[nH]c3c2)c1OCc1ccccc1Cl	–	–	–	–	·
CCCN(CCC)S(=O)(=O)c1ccc(C(=O)OCCN2C(=O)c3cccc4c(N5CCOCC5)ccc(c34)C2=O)cc1	–	–	–	–	25.1µM
COc1cc(/C=C/c2ccnc3ccccc23)ccc1N(C)C	?	·	–	·	·
Nc1c(C(=O)N/N=C/c2cccnc2)oc2nc(-c3ccccc3)cc(-c3ccco3)c12	–	–	?	10µM	–
COC(=O)CN1C(=O)S/C(=C/c2cc(C)n(C)c2C)C1=O	–	–	–	–	–
COCCN1C(=O)CC(NNC(=O)c2ccc(S(=O)(=O)N3CCCC3)cc2)C1=O (stereo not drawn)	–	10µM	–	–	–
Cc1ccc(CNc2nc3ccc(C)cc3n3nnnc23)cc1	–	–	–	–	–
SMILES	Vif-APOBEC3G blk	GLS inhibitor	PINK1 modulator	Vif-APOBEC3F blk	Epigenetic derep
FC(F)(F)c1cnc2c(c1)[nH]c(=S)n2-c1ccc(Cl)cc1	–	–	39.8µM	–	·
COc1ccc(-c2nc3ccc(C4=C(C)CC(=O)NN4)cc3[nH]2)cc1	·	31.6µM	·	·	·
CC(C)c1ccc(-n2c(-c3ccccc3)c[n+]3c2CCc2ccccc2-3)cc1	–	–	?	–	–
Oc1ccc(-c2csc(-c3ccccc3)n2)cc1O	?	?	–	–	–
Cc1ccccc1C1(CC(=O)N2CCCC2c2nccs2)CC(=O)N(C2CCCC2)C1=O (stereo not drawn)	·	·	–	·	·
O=C(Nc1cccc(Cl)c1)Nc1nnc(-c2ccncc2)s1	–	–	7.1µM	–	–
CSc1nnc(CNS(=O)(=O)c2ccc(F)cc2F)n1-c1ccccc1C	·	·	–	·	·

Screens: PubChem, National Center for Advancing Translational Sciences (NCATS)
